Legend:
[1] = molecular target: T1, Aspartate--tRNA(Asp/Asn) ligase (Mycobacterium tuberculosis (strain ATCC 25618 / H37Rv)) (UniProt P9WFW3); experiment: Assay for Asp RNA synthetase-1 from Mycobacterium tuberculosis; type: functional; parameters: scale not given: direction of the effect not stated beside the values; conditions: 30 µM; note: in the data most compounds retested in dose-response had high values
T1 sequence (whole entry): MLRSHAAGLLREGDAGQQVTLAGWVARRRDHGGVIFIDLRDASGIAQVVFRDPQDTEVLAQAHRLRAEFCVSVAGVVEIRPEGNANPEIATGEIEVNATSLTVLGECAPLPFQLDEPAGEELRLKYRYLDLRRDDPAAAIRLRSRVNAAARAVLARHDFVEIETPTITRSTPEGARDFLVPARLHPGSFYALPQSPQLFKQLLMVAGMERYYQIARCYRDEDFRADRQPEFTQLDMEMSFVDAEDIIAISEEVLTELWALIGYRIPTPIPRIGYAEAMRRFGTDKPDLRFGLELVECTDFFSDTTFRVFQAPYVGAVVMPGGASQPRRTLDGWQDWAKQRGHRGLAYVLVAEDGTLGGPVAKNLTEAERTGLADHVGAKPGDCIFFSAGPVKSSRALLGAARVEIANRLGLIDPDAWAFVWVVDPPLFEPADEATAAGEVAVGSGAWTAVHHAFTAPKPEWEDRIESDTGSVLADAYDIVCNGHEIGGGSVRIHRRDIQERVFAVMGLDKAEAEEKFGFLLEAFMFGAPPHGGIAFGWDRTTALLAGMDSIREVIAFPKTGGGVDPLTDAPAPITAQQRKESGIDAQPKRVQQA

[2] = molecular target: Shiga toxin 2 (Escherichia coli O157:H7) (UniProt P09385+P09386); experiment: E. coli 0.157:H7 Shiga Toxin SOP - stx2 screening assay; type: functional; parameters: scale not given: direction of the effect not stated beside the values; conditions: 30 µM

SMILES	Percent Effect [1] [%]	Percent Effect [2] [%]
CCc1nc(C2CCCN2C(=O)CCc2cccs2)no1 (stereo unspecified)	-0.641	24
Fc1cccc(Oc2ccc(CNCC3CNc4ccnn4C3)cn2)c1 (stereo unspecified)	-6.37	-101
O=C(c1ccco1)N1CCCC1C1CCN(Cc2ccccc2)CC1 (stereo unspecified)	4.64	-11.3
Cc1[nH]c(=O)[nH]c(=O)c1CN1CCCC(CCc2ccccc2)C1 (stereo unspecified)	-0.814	-2.29
COc1ccc(CN2CCCC2Cn2nc(C)nc2C)cc1F (stereo unspecified)	-1.56	-0.778
CCc1nc(C2CCCN2C(=O)c2nccnc2N)no1 (stereo unspecified)	-4.3	8.58
CCc1ncnc2c1CCN(C(=O)Cc1ccccn1)CC2	-1.97	-18.4
CS(=O)(=O)N1CC[C@H]2O[C@H](C(=O)NCCc3ccncc3)CC[C@H]21	7.02	-26
Cc1cc(C)c(CNC(=O)NCCOc2ccc3c(c2)CCC3)c(=O)[nH]1	-2.17	15
O=C1CC(N(C(=O)c2ccc3[nH]c4c(c3c2)CCCC4)C2CC2)C(=O)N1 (stereo unspecified)	1.2	-28.8
Cc1nn2c(N3CCC(O)C3)cc(-c3ccccc3)nc2c1C (stereo unspecified)	-2.73	-33.6
Cn1ccc(CN2CCC(Oc3ccccc3)CC2)cc1=O	-1.21	-5.66
Cc1noc(C(C)C)c1C(=O)NS(=O)(=O)c1ccc2c(c1)OCCCO2	2.22	-0.248
CC(C)N(Cc1cccc(F)c1)Cc1nc2c(cnn2C)c(=O)[nH]1	-5.3	-0.112
Cc1nn(CC(C)C)c(N(C)C)c1CNCc1cccnc1N(C)C	0.161	24.5
c1csc(N2CCCN(Cc3nc(C4CC4)no3)CC2)n1	-1.91	12.8
Cc1cnn(CC2CCCN2Cc2cc(=O)n3ccccc3n2)c1 (stereo unspecified)	2.04	2.37
Cc1cc(CN(C)C(=O)c2ccnc(N(C)C)c2)no1	-3.84	-18.4
c1ccc(-c2cnc(CN3CCn4c(nnc4C4CC4)C3)o2)cc1	0.278	23.8
Fc1ccc(-c2nnc(CN3CCOC(Cn4cncn4)C3)o2)cc1 (stereo unspecified)	1.55	-15.2
CC(C)NC(=O)N1CC[C@@H]2CN(Cc3ccccc3)S(=O)(=O)[C@@H]2CC1	-3.29	-5.27
Cc1ccc(C(=O)N2CCn3cc(CN(C)Cc4ccco4)nc3C2)o1	-0.889	-35.1
Cc1cc(C)nc(NC(=O)C(C)Oc2ccc3c(c2)OCO3)n1 (stereo unspecified)	12.6	-50
